What all share (design): species or system human, MV4-11 + K-562 + COLO205 + SK-N-BE2 + OVCAR-8
Test [1] has as its system CIT. The conditions noted are these: read-out: apparent Kd, n = 1.
Test [2] has as its system CSNK1A1. The note with it: read-out: apparent Kd; compound concentrations:100 nM and 1000 nM (sheet 'Samples'); n = 1.
Test [3] concerns CSNK1D. The conditions noted are these: read-out: apparent Kd, n = 1.
In test [4] the test system is CSNK1E. The note with it: read-out: apparent Kd, n = 1.
Test [5] has as its system DDR1. The conditions noted are these: read-out: apparent Kd; compound concentrations:100 nM and 1000 nM (sheet 'Samples'); n = 1.
The subject of test [6] is MAPK11. The conditions noted are these: read-out: apparent Kd; compound concentrations:100 nM and 1000 nM (sheet 'Samples'); n = 1.
Test [7] concerns MAPKAPK2. The conditions noted are these: read-out: apparent Kd, n = 1.
Test [8] deals with NLK. The note with it: read-out: apparent Kd; compound concentrations:100 nM and 1000 nM (sheet 'Samples'); n = 1.
Test [9] deals with PRKCA. The conditions noted are these: read-out: apparent Kd, n = 1.
Test [10] concerns PRKD2. The conditions noted are these: read-out: apparent Kd; compound concentrations:100 nM and 1000 nM (sheet 'Samples'); n = 1.
In test [11] the test system is PRKD3. The conditions noted are these: read-out: apparent Kd; compound concentrations:100 nM and 1000 nM (sheet 'Samples'); n = 1.
Test [12] relates to RIPK2. The note with it: read-out: apparent Kd; compound concentrations:100 nM and 1000 nM (sheet 'Samples'); n = 1.
Test [13] has as its system SIK3. The note with it: read-out: apparent Kd; compound concentrations:100 nM and 1000 nM (sheet 'Samples'); n = 1.
The subject of test [14] is TNIK. The note with it: read-out: apparent Kd, n = 1.
For test [15], the system named is CDKL5. The conditions noted are these: read-out: apparent Kd; compound concentrations: 100 nM and 1000 nM (sheet 'Samples'), CATDS: 7.1774388141359599E-2; n = 1.
The subject of test [16] is CLK1. The conditions noted are these: read-out: apparent Kd, compound concentrations: 100 nM and 1000 nM (sheet 'Samples'), n = 1.
Test [17] deals with CLK2. The conditions noted are these: read-out: apparent Kd, compound concentrations: 100 nM and 1000 nM (sheet 'Samples'), n = 1.
Test [18] deals with GSK3A. The conditions noted are these: read-out: apparent Kd, compound concentrations: 100 nM and 1000 nM (sheet 'Samples'), n = 1.
Test [19] deals with GSK3B. The note with it: read-out: apparent Kd; compound concentrations: 100 nM and 1000 nM (sheet 'Samples'), CATDS: 0.20850333664225901; n = 1.
The test system of test [20] is ICK. The note with it: read-out: apparent Kd; compound concentrations: 100 nM and 1000 nM (sheet 'Samples'), CATDS: 0.107034687138564; n = 1.
The test system of test [21] is PRKCB. The note with it: read-out: apparent Kd; compound concentrations: 100 nM and 1000 nM (sheet 'Samples'), CATDS: 7.1835327532873305E-2; n = 1.
Test [22] relates to PRKCD. The note with it: read-out: apparent Kd; compound concentrations: 100 nM and 1000 nM (sheet 'Samples'), CATDS: 8.6510432478471705E-2; n = 1.
Test [23] relates to PRKCQ. The note with it: read-out: apparent Kd; compound concentrations: 100 nM and 1000 nM (sheet 'Samples'), CATDS: 8.9522770196270404E-2; n = 1.
Test [24] concerns CLK4. The note with it: read-out: apparent Kd; compound concentrations: 100 nM and 1000 nM (sheet 'Samples'), CATDS: 0.28990629676542801; n = 1.
The subject of test [25] is DYRK1A. The conditions noted are these: read-out: apparent Kd; compound concentrations: 100 nM and 1000 nM (sheet 'Samples'), CATDS: 7.2131324717133599E-2; n = 1.
Test [26] concerns GAK. The conditions noted are these: read-out: apparent Kd, compound concentrations: 100 nM and 1000 nM (sheet 'Samples'), n = 1.
Test [27] concerns JAK1. The note with it: read-out: apparent Kd; compound concentrations: 100 nM and 1000 nM (sheet 'Samples'), CATDS: 8.1370183106340005E-2; n = 1.
Test [28] deals with PI4KB. The conditions noted are these: read-out: apparent Kd; compound concentrations: 100 nM and 1000 nM (sheet 'Samples'), CATDS: 0.120056979351962; n = 1.
The subject of test [29] is PIK3C2B. The note with it: read-out: apparent Kd; compound concentrations: 100 nM and 1000 nM (sheet 'Samples'), CATDS: 8.8068304969215402E-2; n = 1.
Test [30] deals with MAPK14. The conditions noted are these: read-out: apparent Kd; compound concentrations: 100 nM and 1000 nM (sheet 'Samples'), CATDS: 0.21797862519498301; n = 1.
Test [31] relates to CDK7. The note with it: read-out: apparent Kd; compound concentrations: 100 nM and 1000 nM (sheet 'Samples'), CATDS: 8.4335056049156601E-2; n = 1.
Test [32] relates to EPHA5. The note with it: read-out: apparent Kd; compound concentrations: 100 nM and 1000 nM (sheet 'Samples'), CATDS: 7.2696381065974702E-2; n = 1.
The subject of test [33] is EPHB4. The conditions noted are these: read-out: apparent Kd; compound concentrations: 100 nM and 1000 nM (sheet 'Samples'), CATDS: 7.5541211933236804E-2; n = 1.
In test [34] the test system is ERCC2. The conditions noted are these: read-out: apparent Kd; compound concentrations: 100 nM and 1000 nM (sheet 'Samples'), CATDS: 9.6102785253179598E-2; n = 1.
Test [35] deals with FER. The conditions noted are these: read-out: apparent Kd; compound concentrations: 100 nM and 1000 nM (sheet 'Samples'), CATDS: 7.77606230380051E-2; n = 1.
The subject of test [36] is PIK3C3. The note with it: read-out: apparent Kd; compound concentrations: 100 nM and 1000 nM (sheet 'Samples'), CATDS: 0.106578843558364; n = 1.
For test [37], the system named is PIK3CB. The conditions noted are these: read-out: apparent Kd; compound concentrations: 100 nM and 1000 nM (sheet 'Samples'), CATDS: 0.68027770173125801; n = 1.
Test [38] relates to TNK1. The conditions noted are these: read-out: apparent Kd; compound concentrations: 100 nM and 1000 nM (sheet 'Samples'), CATDS: 9.2477692433592898E-2; n = 1.
The subject of test [39] is TNK2. The conditions noted are these: read-out: apparent Kd; compound concentrations: 100 nM and 1000 nM (sheet 'Samples'), CATDS: 8.9325991753534395E-2; n = 1.
Setting [40] is: compound concentrations:100 nM and 1000 nM (sheet 'Samples').

Structures are written as SMILES. Where two headings read alike, the source gives them in different places.

As for `Cl.Nc1nccc(-c2c(-c3ccc(F)cc3)ncn2C2CCNCC2)n1` [SB-220025-A], the potency estimated from few doses in test [1] (setting [40]) was 0.815 µM; in test [2] it was 0.0198 µM; in test [3] (setting [40]), 0.00163 µM; in [4] (setting [40]) it was 0.00251 µM; in test [5], 1.35 µM; in test [6] it was 0.689 µM. The potency estimated from few doses in [7] (setting [40]) is 0.00323 µM; in test [8], 0.324 µM; in [9] (setting [40]) it was 2.37 µM; in test [10] it was 0.956 µM; in test [11], 1.42 µM; in test [12] it was 0.0683 µM. Also, the potency estimated from few doses in test [13] is 1.14 µM; in test [14] (setting [40]), 1.61 µM.

On to `Cn1cc(C2=C(c3cn(C)c4cc(N)ccc34)C(=O)NC2=O)c2ccccc21` [RO0317511-000], for which the potency estimated from few doses was 1.81 µM in test [15]; 0.816 µM in test [16] (CATDS: 9.43888536674687E-2); 0.386 µM in [17] (CATDS: 0.135718758721844); 0.223 µM in test [18] (CATDS: 0.18937077321649401); 0.193 µM in [19]; 0.614 µM in [20]. Moreover, the potency estimated from few doses is 1.14 µM in test [9] (compound concentrations: 100 nM and 1000 nM (sheet 'Samples'), CATDS: 8.3091420111897102E-2); 1.8 µM in test [21]; 1.02 µM in [22]; 0.93 µM in test [23].

As to `Cl.O=C1Nc2ccc(-c3cccnc3)cc2C1=Cc1cc(Br)c(O)c(Br)c1` [GW2429374A], the potency estimated from few doses in [16] (CATDS: 0.24190894696409601) is 0.0752 µM; in [17] (CATDS: 8.8411635671529196E-2), 0.766 µM; in test [24], 0.0563 µM; in test [25], 1.76 µM; in test [26] (CATDS: 0.20480817101344501), 0.1 µM; in [27], 1.03 µM. Also, the potency estimated from few doses is 0.315 µM in [28]; 0.777 µM in test [29]; 0.784 µM in [14] (compound concentrations: 100 nM and 1000 nM (sheet 'Samples'), CATDS: 8.7825927191877803E-2).

In the case of `Fc1ccc(-c2nn3cccc(F)c3c2-c2ccncc2)cc1` [GW475620X], the potency estimated from few doses in [1] (compound concentrations: 100 nM and 1000 nM (sheet 'Samples'), CATDS: 0.166280456271373) was 1.69 µM; in [3] (compound concentrations: 100 nM and 1000 nM (sheet 'Samples'), CATDS: 0.24593653580007899), 0.751 µM; in [4] (compound concentrations: 100 nM and 1000 nM (sheet 'Samples'), CATDS: 0.167544749669055), 1.66 µM; in test [30], 0.934 µM; in test [7] (compound concentrations: 100 nM and 1000 nM (sheet 'Samples'), CATDS: 0.22915733614063999), 0.851 µM.

As to `O=c1cc(N2CCOCC2)nc2n(Cc3cccc(Cl)c3Cl)ccn12` [GSK2286295A], the potency estimated from few doses in [31] is 0.923 µM; in test [32] it was 1.36 µM; in test [33] it was 1.22 µM; in test [34], 0.687 µM; in [35], 1.13 µM; in test [26] (CATDS: 7.8204164782115004E-2), 1.11 µM. Moreover, the potency estimated from few doses in test [18] (CATDS: 7.5555777377750599E-2) was 1.22 µM; in test [36], 0.554 µM; in test [37] it was 0.0218 µM; in test [38], 0.747 µM; in [39], 0.807 µM.

Source of the values: publication PMC11062922 (Nature Chemical Biology, 2023).
